Data: the OligoGym collection

These sequences were tested against MARCH9 (assay: pooled miR-30 sensor sort-seq; sequence = guide strand). Settings: shRNA.
Further: reference of the scale not given here.

| Sequence | sensor-assay potency score (higher = more potent) |
| --- | --- |
| TAGTACTCCTCCTCGTCGCCGT | -0.394 |
| TTGTCCAGCTGGTACCTCCAGC | -0.754 |
| TAATTTAGGACCTTCCACTGCT | 0.933 |

These sequences were tested against MAST4 in the same assay as above. Settings: shRNA.

| Sequence | sensor-assay potency score (higher = more potent) |
| --- | --- |
| TAGGTAGTAAAATTCTTCCGGA | 0.168 |
| TTGGCCTTCAGCTTGTCGCGGT | 0.119 |
| TTTCTTTCGGAGGTAATCGATG | -1.18 |
| TTTGTCCACAGAGTCTTCCTTC | 0.0254 |
| TTCTGTGCTTTCTAATCGCTGC | 0.164 |
| TTGCTTTTCACCAACAGCGGAC | -0.756 |
| TTGCTAATCAATTTAATCGTTT | -0.519 |
| TTCACATCGGAGAAGCTCCTTG | -0.392 |
| TATACTTCAGTGATTTTCCAGG | -0.751 |
| TAACTGATGCAACTTCTCCTGG | -0.165 |
| TTTGCTTTTCACCAACAGCGGA | -0.849 |
| TTGCCTATTAAGCTTTTCCGGT | -0.995 |

The sequences below were run against MATR3 in the same assay as above. Settings: shRNA.

| Sequence | sensor-assay potency score (higher = more potent) |
| --- | --- |
| TTGAACTCTCAGTCTTCTGGGA | 0.368 |
| TTCACTTGTATCTTTGTTGGGA | 0.73 |
| TTCTTGTTCTTTACCTTCGGTT | -0.715 |
| TTGTGTAATAATCCACTGCGGC | -0.905 |
| TTTCTCACCATCTTCACCGGAC | -0.137 |
| TTTCTCAGACAGGTCAACCTTC | 0.61 |
| TTCGGTTGAACTCTCAGTCTTC | 0.606 |
| TATTCTTTGCAACTTCTTCATT | -0.992 |
| TAAGCTTTTTCTTTGCTGCTGC | 0.692 |
| TATACCAACAGGAACATTGGGC | 0.454 |
| TTGCTTTTGATCAAACTTCTGA | -0.275 |
| TTGATCAAACTTCTGATCTGGC | 0.816 |

The sequences below were run against MBD3 in the same assay as above. Settings: shRNA.

| Sequence | sensor-assay potency score (higher = more potent) |
| --- | --- |
| TAATCTTGGTCACCGGCTGCTT | -0.615 |
| TTCTTCTCCCAGAAGAGCTGGC | -0.362 |
| TTGAAGATGGACGCCGTCTGGC | -0.445 |
| TTGGTAATCTTGGTCACCGGCT | -0.729 |
| ATCTTGCTCATCAGCATCTTGC | -1.63 |
| TTGCTCATCAGCATCTTGCCCG | -0.234 |
| TCGTCGTCGTCCTCAGCGCAGG | -1.74 |
| ATCAGCATCTTGCCCGTGCGGA | -0.991 |
| TTGCTGCGGAACTTCTTCCCGC | -0.815 |
| TCGCTCTTGACCTTGTTGCTGG | -0.788 |
| TCGTCGGTCACCATGAAGGCTT | -0.866 |
| TTGGGGAGGTCCATGGTCTTGA | -0.977 |
